Assay [1] is described as follows: qHTS of pediatric cancer cell lines to identify multiple opportunities for drug repurposing: Primary screen for OHS-50 cells (AID 1347103). Note: nearly all actives have a fitted effect of over 40% in size. Note: potency is the fitted concentration of half-maximal effect. The method in brief: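 Cells (500-1,000/well) rested 5 h, then received compounds for 48 h; metabolically active cells were measured by CellTiter-Glo luminescence. Final concentrations spanned up to 46 µM (MIPE, 11-point) or 0.59 nM-46 µM (NPC, 8-point) in primary screens, 11-point in follow-ups.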
(In qHTS, concentration-response curves come from the screen itself.)

Assay [2] can be described thus: qHTS of pediatric cancer cell lines to identify multiple opportunities for drug repurposing: Primary screen for RD cells (AID 1347104). Note: nearly all actives have a fitted effect of over 55% in size. Note: potency is the fitted concentration of half-maximal effect. The method in brief:
(§1)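 Plated cells (500-1,000 per well, growth media) were allowed to settle for 5 hours, treated with compound dilutions for 48 hours, then lysed with CellTiter-Glo for 15 min at room temperature before luminescence reading.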

The nature of assay [3]: qHTS of pediatric cancer cell lines to identify multiple opportunities for drug repurposing: Primary screen for MG 63 (6-TG R) cells (AID 1347105). Note: nearly all actives have a fitted effect of over 50% in size. Note: potency is the fitted concentration of half-maximal effect. The method in brief:
as §1

Assay [4] is described as follows: qHTS of pediatric cancer cell lines to identify multiple opportunities for drug repurposing: Primary screen for Rh30 cells (AID 1347107). Note: series mostly up to about 46 µM; nearly all actives have a fitted effect of over 75% in size. The method in brief: (§2)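 Cells (500-1,000/well) in growth media were settled 5 h at 37 degrees C, then given compounds for 48 h. Viability was read as CellTiter-Glo luminescence. Primary runs used MIPE at 11 points (0.78 nM-46 µM) and NPC at 8 points (0.59 nM-46 µM); follow-ups used 11 points.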

Assay [5] is described as follows: qHTS of pediatric cancer cell lines to identify multiple opportunities for drug repurposing: Primary screen for control Hh wild type fibroblast cells (AID 1347106).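 Note: series mostly up to about 46 µM; a drop in luminescence marks cytotoxicity and a rise apparent proliferation; nearly all actives have a fitted effect of over 55% in size.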 The method in brief: as §2
The nature of assay [6]: qHTS of pediatric cancer cell lines to identify multiple opportunities for drug repurposing: Primary screen for Rh41 cells (AID 1347108). Note: nearly all actives have a fitted effect of over 70% in size. Note: potency is the fitted concentration of half-maximal effect. The method in brief:
as §1

Assay [7] is described as follows: qHTS of pediatric cancer cell lines to identify multiple opportunities for drug repurposing: Confirmatory screen for NB1643 cells (AID 1347109). Note: nearly all actives have a fitted effect of over 45% in size. Note: potency is the fitted concentration of half-maximal effect. The method in brief:
as §2

Assay [8] in a line: qHTS of pediatric cancer cell lines to identify multiple opportunities for drug repurposing: Confirmatory screen for A673 cells (AID 1347110).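 Note: cells exposed to compound for 48 h before the viability read; nearly all actives have a fitted effect of over 65% in size.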 Note: potency is the fitted concentration of half-maximal effect. The method in brief: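 Cells plated at 500-1,000/well were treated five hours later with multi-point dilutions up to 46 µM final. After two days, CellTiter-Glo was added and luminescence read.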
Assay [9] can be described thus: qHTS of pediatric cancer cell lines to identify multiple opportunities for drug repurposing: Confirmatory screen for SK-N-MC cells (AID 1347111).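 Note: cells exposed to compound for 48 h before the readout; nearly all actives have a fitted effect of over 70% in size.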 Note: potency is the fitted concentration of half-maximal effect. The method in brief:
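Metabolically active cells were quantified by ATP-dependent luminescence (CellTiter-Glo, 15 min at room temperature) following 48 h treatment. Cells had been plated at 500-1,000 per well and settled for 5 h beforehand.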

Assay [10] is described as follows: qHTS of pediatric cancer cell lines to identify multiple opportunities for drug repurposing: Confirmatory screen for BT-12 cells (AID 1347112). Note: nearly all actives have a fitted effect of over 55% in size. Note: potency is the fitted concentration of half-maximal effect. The method in brief:
as §2

Records with an inconclusive call do not appear. Calls of active or inactive are those of the source. Calls come from the whole dose curve; as a rule, active = well fitted curve in the direction sought with a large enough effect; inconclusive = small, poorly fitted or top-dose-only effect, or another doubt; inactive = no such curve, though single readings can be large; an effect the other way counts as inactive or inconclusive.

On to `O=C(Nc1ccc(S(=O)(=O)N2CCOCC2)cc1)c1cc(Cl)ccc1NS(=O)(=O)c1ccc(Cl)s1`, for which the Potency result in assay [1], in [2], in assay [3] and in assay [4] was “inactive” in each case.

As to `CN1Cc2cc(C(=O)N3CCC(C4CCNCC4)CC3)ccc2NC(CC(=O)O)C1=O` (centres undefined), the Potency entry in [1], in assay [2], in [3], in [5], in assay [4] and in assay [6] was “inactive” each time.

On to `O=C(O)c1ccccc1Nc1cc(Cl)ccc1C(=O)O`, for which the Potency entry in assay [1], in assay [2], in [3] and in [4] was “inactive” each time. Besides, the Potency in assay [6] was 11.6 µM (active).

For the molecule `CC1(C)O[C@@H]2C[C@H]3[C@@H]4CCC5=CC(=O)C=C[C@]5(C)[C@@]4(F)[C@@H](O)C[C@]3(C)[C@]2(C(=O)CO)O1`, the Potency result in assay [1], in assay [2], in [3] and in assay [4] was “inactive” each time.

For `CO[C@@]1(NC(=O)CSC[C@@H](N)C(=O)O)C(=O)N2C(C(=O)O)=C(CSc3nnnn3C)CS[C@@H]21`, the Potency entry in assay [1], in [2], in [3], in assay [4] and in assay [6] was “inactive” in each case.

In the case of `CCOC(=O)NNc1nncc2ccccc12`, the Potency result in assay [1], in assay [2], in assay [3], in assay [5], in assay [4] and in [6] was “inactive” each time.

For the molecule `Nc1c(I)cc(I)c(C(=O)N(CCC(=O)O)c2ccccc2)c1I`, the Potency entry in assay [1], in assay [2], in assay [3], in assay [4] and in [6] was “inactive” in each case.

For the molecule `CC(C)C(=O)Nc1cccc(C(F)(F)F)c1`, the Potency entry in assay [1], in assay [2], in assay [3], in assay [4] and in assay [6] was “inactive” in each case.

In the case of `CC(=O)[C@@]1(O)CC[C@H]2[C@@H]3C[C@H](C)C4=CC(=O)CC[C@]4(C)[C@H]3CC[C@@]21C`, the Potency in assay [1] is 27.6 µM (active); in assay [8], 0.261 µM (active); in assay [9], 4.14 µM (active). Besides, the Potency result in assay [2], in [3], in [5], in assay [4], in assay [6] and in assay [7] was “inactive” each time.

As to `CCOc1c(N2CCOCC2)cnn(C)c1=O`, the Potency result in assay [1], in [2], in [3], in [5], in assay [4] and in [6] was “inactive” each time.

With `CCc1cc2cc(OC)c(OC)cc2c(Cc2ccccc2)n1`, the Potency in assay [1] was 21.9 µM (active). In addition, the Potency result in [2], in assay [3], in [5], in assay [4], in assay [6] and in assay [7] was “inactive” throughout. The Potency result in assay [8], in assay [9] and in [10] was “inactive” throughout.

With `CC(=O)OCC(=O)Nc1cc(C#N)cc(NC(=O)COC(C)=O)c1Cl`, the Potency entry in assay [1], in assay [2], in [3], in assay [5], in assay [4] and in [6] was “inactive” each time.

Turning to `COc1cc2c(cc1OC)CN(C(=O)[C@H](C)N[C@@H](CCc1ccccc1)C(=O)O)[C@H](C(=O)O)C2`, the Potency result in assay [1], in [2], in assay [3], in [4] and in [6] was “inactive” in each case.

Regarding `CC(COc1ccccc1)NN` (centres undefined), the Potency entry in assay [1], in assay [2], in assay [3], in assay [5], in [4] and in assay [6] was “inactive” throughout.

In the case of `CCN1C(=O)c2ccccc2C1Nc1ccc(OCCN2CCCCC2)cc1` (centres undefined), the Potency result in [1], in [2], in assay [3], in assay [5], in assay [4] and in assay [6] was “inactive” throughout.

Take `COC(=O)/C=C\C(=O)OC`: the Potency result in assay [1], in assay [2], in assay [3], in assay [4] and in [6] was “inactive” each time.

For `Nc1c(NC/C=C\COc2cc(CN3CCCCC3)ccn2)c(=O)c1=O`, the Potency entry in assay [1], in assay [2], in assay [3], in assay [5], in [4] and in [6] was “inactive” throughout.

As for `COc1ccc(/C(C)=C/C(=O)O)c(OC)c1`, the Potency entry in [1], in assay [2], in assay [3], in assay [4] and in assay [6] was “inactive” throughout.

As for `COc1cc(S(N)(=O)=O)cc(C(=O)O)c1OC`, the Potency result in [1], in assay [2], in assay [3], in [4] and in [6] was “inactive” in each case.

Turning to `CCC(C(=O)NC(=O)NC(C)=O)c1ccccc1` (centres undefined), the Potency entry in assay [1], in assay [2], in assay [3], in [5], in [4] and in assay [6] was “inactive” each time.

`CCC(=O)O[C@]1(C(=O)COC)[C@@H](C)C[C@H]2[C@@H]3CCC4=CC(=O)C=C[C@]4(C)C3(F)[C@@H](O)C[C@@]21C` (some centres undefined): the Potency entry in assay [1], in assay [2], in assay [3], in assay [5], in assay [4] and in assay [6] was “inactive” each time. In addition, the Potency entry in [7], in [8], in assay [9] and in [10] was “inactive” throughout.

Turning to `CCCCC(CC)CNC(=O)CC(C)OC(=O)CCC(=O)O` (centres undefined), the Potency entry in [1], in [2], in assay [3], in [5], in assay [4] and in [6] was “inactive” throughout. Moreover, the Potency result in [7] and in assay [10] was “inactive” throughout. In addition, in assay [8], the Potency was 2.61 µM (active).

Consider `C[C@H]1C[C@@H]2[C@H]([C@@H](O)C[C@@]3(C)[C@H]2CC[C@]3(O)C(=O)CO)[C@@]2(C)C=CC(=O)C=C12`, for which the Potency entry in [1], in assay [2], in [3], in assay [5], in [4] and in assay [6] was “inactive” throughout. For the same molecule, the Potency entry in assay [8] and in assay [10] was “inactive” each time.

Turning to `CCOc1ccc(NS(=O)(=O)c2ccc(N)cc2)nn1`, the Potency result in [1], in assay [2], in assay [3] and in assay [4] was “inactive” in each case.

Take `C/C(=C1\CCOC(=O)S1)N(C=O)Cc1cnc(C)nc1N`: the Potency result in [1], in [2], in [5], in assay [4] and in [6] was “inactive” each time.

In the case of `CCCC(CCC)(C(=O)OCC)C(=O)OCC`, the Potency entry in assay [1], in assay [2], in assay [3], in assay [4] and in assay [6] was “inactive” in each case.

Turning to `O=[N+]([O-])c1ccc(O)c2ncccc12`, the Potency is 5.5 µM (active) in [1]; 5.31 µM (active) in assay [2]; 6.68 µM (active) in assay [3]; 14.7 µM (active) in assay [7]; 8.27 µM (active) in [9]; 20.8 µM (active) in [10].

On to `NC(=O)COCCN1CCN(C(c2ccccc2)c2ccc(Cl)cc2)CC1` (centres undefined), for which the Potency entry in assay [1], in assay [2], in assay [5], in assay [4] and in assay [6] was “inactive” in each case.

Regarding `O=C(O)C(=O)Nc1cccc(-c2nn[nH]n2)c1`, the Potency result in assay [1], in assay [2], in assay [5], in assay [4] and in [6] was “inactive” in each case.

With `CCN(CC)CCOc1ccc(/C(=C(\Cl)c2ccccc2)c2ccccc2)cc1`, the Potency was 24.6 µM (active) in assay [1] and 23.7 µM (active) in assay [2]. In addition, the Potency result in [5] and in [4] was “inactive” in each case.

As for `CCCCCCCCCCCCCCCCCCNC(=O)OC1CCN(C(=O)OC[C@H](COC(=O)N(Cc2cccc[n+]2CC)C(=O)c2ccccc2OC)OC)CC1`, the Potency in assay [1] was 11 µM (active); in assay [2], 23.7 µM (active). In assay [5], the Potency entry was “inactive”.

Turning to `Cc1nc([N+](=O)[O-])cn1-c1ccc([N+](=O)[O-])cc1`, the Potency result in assay [1], in assay [2], in [5], in assay [4] and in assay [6] was “inactive” throughout.
